Values joined by “and” are separate entries in the source; they are usually repeats but may differ in a detail not shown here. Identical values can stand only once. Records with an inconclusive call do not appear. Where a call stands in place of a potency, no number is given. Some compounds were tested as several samples or in several runs, with calls that do not always agree. Active and inactive are the calls of the source. Unless noted, calls follow the shape of the dose curve; as a rule, active = well fitted curve in the direction sought with a large enough effect in the repeat runs; inconclusive = weak or mixed curves; inactive = no such curve, though single readings can be large; an effect the other way counts as inactive or inconclusive.
Experiments:
[1] = qHTS assay to identify small molecule antagonists of the glucocorticoid receptor (GR) signaling pathway - cell viability counter screen (AID 720693); also: nearly all actives have a fitted effect of over 55% in size; also: potency is read from the fitted curve at half-maximal effect
[2] = qHTS assay for identifying genotoxic compounds that show differential cytotoxicity against isogenic chicken DT40 cell lines with known DNA damage response pathways - wild type cell line (AID 743012); also: nearly all actives have a fitted effect of over 60% in size; also: potency is read from the fitted curve at half-maximal effect
Method in brief: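 Luminescent ATP viability signal (CellTiter-Glo, 30 min RT) recorded after wild type DT40 cells were incubated with compounds for 40 h at 37 C/5% CO2.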

[3] = qHTS assay for identifying genotoxic compounds that show differential cytotoxicity against isogenic chicken DT40 cell lines with known DNA damage response pathways - Rev3 mutant cell line (AID 743014); also: nearly all actives have a fitted effect of over 55% in size; also: potency is read from the fitted curve at half-maximal effect
[4] = qHTS assay for identifying genotoxic compounds that show differential cytotoxicity against isogenic chicken DT40 cell lines with known DNA damage response pathways - Rad54/Ku70 mutant cell line (AID 743015); also: nearly all actives have a fitted effect of over 60% in size; also: potency is read from the fitted curve at half-maximal effect
[5] = qHTS assay to identify small molecule antagonists of the androgen receptor (AR) signaling pathway - cell viability counter screen (AID 743033; also: nearly all actives have a fitted effect of over 45% in size; also: potency is read from the fitted curve at half-maximal effect)
[6] = qHTS assay to identify small molecule antagonists of the androgen receptor (AR) signaling pathway using the MDA cell line - cell viability counter screen (AID 743041; also: nearly all actives have a fitted effect of over 45% in size; also: potency is read from the fitted curve at half-maximal effect)
Method in brief: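 Viability read by CellTiter-Fluor fluorescence in the same wells as the antagonist screen, added after 15.5 h of a 16 h, 37C exposure. Human breast carcinoma MDA-kb2 AR-luc cells, compounds co-dosed with agonist R1881.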

[7] = qHTS assay to identify small molecule antagonists of the thyroid receptor (TR) signaling pathway - cell viability counter screen (AID 743064); also: nearly all actives have a fitted effect of over 50% in size; also: potency is read from the fitted curve at half-maximal effect
Method in brief: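 Counter screen for cytotoxicity: compound plus T3 (1 nM final) on GH3.TRE-Luc cells, 23.5 h at 37 °C, then fluorescence viability readout with CellTiter-Fluor.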

[8] = target: Androgen receptor (Homo sapiens) (UniProt P10275); assay: qHTS assay to identify small molecule agonists of the androgen receptor (AR) signaling pathway (AID 743036; active = well fitted activation curve with a large enough effect in the signal ratio in the repeat runs, with a control signal flat, not every such curve was filed as active; the % refers to the signal ratio)
Androgen receptor (Homo sapiens), sequence (P10275 whole entry, looked up): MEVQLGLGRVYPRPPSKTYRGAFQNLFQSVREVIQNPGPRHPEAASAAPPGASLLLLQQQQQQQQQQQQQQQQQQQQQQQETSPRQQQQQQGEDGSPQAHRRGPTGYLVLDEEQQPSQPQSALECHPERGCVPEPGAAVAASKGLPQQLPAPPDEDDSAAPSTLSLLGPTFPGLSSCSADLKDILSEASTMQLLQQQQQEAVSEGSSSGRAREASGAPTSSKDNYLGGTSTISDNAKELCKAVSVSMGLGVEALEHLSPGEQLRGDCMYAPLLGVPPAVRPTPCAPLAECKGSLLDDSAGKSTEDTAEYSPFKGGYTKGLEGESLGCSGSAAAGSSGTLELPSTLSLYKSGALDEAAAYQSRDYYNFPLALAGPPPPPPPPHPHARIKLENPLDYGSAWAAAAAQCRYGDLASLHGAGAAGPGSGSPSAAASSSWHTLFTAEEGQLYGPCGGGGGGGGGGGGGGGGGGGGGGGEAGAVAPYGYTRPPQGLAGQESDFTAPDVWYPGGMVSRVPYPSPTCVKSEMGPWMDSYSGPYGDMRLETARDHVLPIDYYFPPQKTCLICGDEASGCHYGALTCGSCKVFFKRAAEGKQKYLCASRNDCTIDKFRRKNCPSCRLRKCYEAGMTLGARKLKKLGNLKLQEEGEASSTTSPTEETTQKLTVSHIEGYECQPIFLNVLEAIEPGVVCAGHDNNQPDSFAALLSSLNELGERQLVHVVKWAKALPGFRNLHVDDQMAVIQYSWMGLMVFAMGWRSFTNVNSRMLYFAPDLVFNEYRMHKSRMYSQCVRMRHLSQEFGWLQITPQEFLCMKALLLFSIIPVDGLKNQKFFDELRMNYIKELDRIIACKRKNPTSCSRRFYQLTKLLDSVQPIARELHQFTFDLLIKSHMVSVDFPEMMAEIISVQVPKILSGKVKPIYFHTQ
Method in brief: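 In this Tox21 qHTS, 2,000 HEK293 AR-bla cells per well were incubated with compounds for 16 h at 37C and 5% CO2. Fluorescence intensity was recorded 2 h after adding LiveBLAzer B/G FRET substrate at room temperature.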

[9] = target: Androgen receptor (Homo sapiens) (UniProt P10275); assay: qHTS assay to identify small molecule agonists of the androgen receptor (AR) signaling pathway using the MDA cell line (AID 743040; also: nearly all actives have a fitted effect of over 20% in size; also: potency is read from the fitted curve at half-maximal effect); settings: MDA-kb2 AR-luc cells, MMTV luciferase, 16 h; activity change: at 70.3 µM (top of the series), stronger effect = higher value
Method in brief: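 Luciferase agonist assay: 16 h compound exposure at 37C without CO2 in MDA-kb2 AR-luc cells, whose MMTV promoter responds to both AR and GR. Luminescence measured after 30 min room-temperature incubation with ONE-Glo.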

[10] = target: Androgen receptor (Homo sapiens) (UniProt P10275); assay: qHTS assay to identify small molecule antagonists of the androgen receptor (AR) signaling pathway (AID 743035; active = well fitted inhibition curve with a large enough effect in the signal ratio in the repeat runs, not every such curve was filed as active; the % refers to the signal ratio)
Method in brief: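 Quantitative HTS of the Tox21 10K library used HEK293 AR-UAS-bla cells stimulated with R1881 alongside compound for 16 h at 37C, followed by beta-lactamase FRET detection (LiveBLAzer B/G, 2 h, RT).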

Compound	Potency [1]	Potency [2]	Potency [3]	Potency [4]	Potency [5]	Potency [6]	Potency [7]	Potency [8]	Potency [9]	Potency [10]
CCN(C(C)=O)c1cccc(-c2ccnc3c(C#N)cnn23)c1	inactive	inactive	inactive	inactive	inactive	inactive	inactive	–	–	–
Cc1ccc2c(C)cccc2c1	inactive	inactive	inactive	inactive	inactive	inactive	inactive	–	–	–
O=S(=O)(Cl)Cl	inactive	inactive	inactive	inactive	inactive	inactive	inactive	–	–	–
N#CC1(N=NC2(C#N)CCCCC2)CCCCC1	inactive	inactive	inactive	inactive	inactive	inactive	inactive	–	–	–
c1ccc2c(c1)-c1cccc3cccc-2c13	inactive	inactive	inactive and 61.1 µM (active)	inactive	inactive	inactive	inactive	–	–	–
Clc1ccccc1	inactive	inactive	inactive	inactive	inactive	inactive	inactive	–	–	–
C=CCOCC1CO1 (configuration not stated)	inactive	inactive	inactive	inactive	inactive	inactive	inactive	–	–	–
O=C1CC[C@@]2(O)[C@H]3Cc4ccc(O)c5c4[C@@]2(CCN3CC2CC2)[C@H]1O5	inactive	inactive	inactive	inactive	inactive	inactive	inactive	–	–	–
CCCC[N+](CCCC)(CCCC)CCCC	inactive	4.32 µM (active)	3.85 µM (active)	2.43 µM (active)	inactive	inactive	inactive	–	–	–
Nc1cc(Cl)cc(C(=O)O)c1Cl	inactive	inactive	inactive	inactive	inactive	inactive	inactive	–	–	–
CC(C)OC(=O)Cc1ccccc1	inactive	inactive	inactive	inactive	inactive	inactive	inactive	–	–	–
CCOC(=O)C1OC1(C)c1ccccc1 (configuration not stated)	inactive	inactive	inactive	inactive	inactive	inactive	inactive	–	–	–
CC(C)[C@@H](C(=O)O[C@@H](C#N)c1cccc(Oc2ccccc2)c1)c1ccc(Cl)cc1	inactive	inactive	inactive and 54.5 µM (active)	30.6 µM (active)	inactive	inactive	inactive	–	–	–
CCCCCCCCP(=O)(O)O	inactive	inactive	inactive	inactive	inactive	inactive	inactive	–	–	–
Cc1ncc(C[n+]2csc(CCO)c2C)c(N)n1	inactive	inactive	inactive	inactive	inactive	inactive	inactive	–	–	–
C1CS1	inactive	inactive	inactive	inactive	inactive	inactive	inactive	–	–	–
CCCCCCCCn1sccc1=O	inactive	4.87 µM (active) and 454 nM (active)	2.17 µM (active) and 719 nM (active)	3.07 µM (active) and 1.02 µM (active)	4.37 µM (active) and 20.4 µM (active)	36 µM (active)	6.13 µM (active) and 5.09 µM (active)	–	–	–
CN1C[C@H](C(=O)N[C@]2(C)O[C@@]3(O)[C@@H]4CCCN4C(=O)[C@H](Cc4ccccc4)N3C2=O)C=C2c3cccc4[nH]cc(c34)C[C@H]21	inactive	21.1 µM (active) and 48.8 µM (active) and 22.6 µM (active)	23.7 µM (active) and 27.4 µM (active) and 18 µM (active)	9.44 µM (active) and 13.7 µM (active) and 10.1 µM (active)	inactive	–	inactive	–	–	–
Cc1nnc(-c2ccccc2)c(=O)n1N	inactive	inactive	inactive	inactive	inactive	–	inactive	–	–	–
O=[N+]([O-])c1cc(Cl)c(Cl)cc1Cl	inactive	inactive	inactive	inactive	inactive	inactive	inactive	–	–	–
CCNC(=O)NC(=O)/C(C#N)=N/OC	inactive	inactive	inactive	inactive	inactive	inactive	inactive	–	–	–
COc1ccc(C(O)(c2cncnc2)C2CC2)cc1 (configuration not stated)	inactive	inactive	inactive	inactive	inactive	inactive	inactive	–	–	–
C=CCSSCC=C	inactive	inactive	inactive	inactive	inactive	inactive	inactive	–	–	–
COC1=CC(=O)O[C@@H](/C=C/c2ccc3c(c2)OCO3)C1	inactive	inactive	inactive	inactive	inactive	inactive	inactive	–	–	–
C=CCOC(=O)C(C)(C)OC(=O)c1cc(-n2c(=O)cc(C(F)(F)F)n(C)c2=O)ccc1Cl	inactive	53.4 µM (active)	30 µM (active)	60 µM (active)	–	inactive	inactive	–	–	–
CC1(C)CC(=O)CC(C)(C)N1[O]	inactive	inactive	inactive	–	inactive	inactive	inactive	–	–	–

Compound	Potency [1]	Potency [2]	Potency [3]	Potency [4]	Potency [5]	Potency [6]	Potency [7]	Potency [8]	Potency [9]	Potency [10]
CC(C)c1ccc(NC(=O)N(C)C)cc1	inactive	inactive	68.5 µM (active)	–	inactive	inactive	inactive	–	–	–
C=CC(=O)NC(C)(C)CC(C)=O	inactive	inactive	54.5 µM (active)	–	inactive	inactive	inactive	–	–	–
CCCC(C)(COC(N)=O)COC(=O)NC(C)C (configuration not stated)	inactive	inactive	inactive	inactive	inactive	–	inactive	–	–	–
CN(C)C(=O)Nc1cccc(OC(=O)NC(C)(C)C)c1	inactive	inactive	–	inactive	inactive	inactive	inactive	–	–	–
O=C(O)C(F)(F)C(F)(F)C(F)(F)C(F)(F)C(F)(F)F	inactive	inactive	–	inactive	inactive	inactive	inactive	–	–	–
CCC1CCC(=O)O1 (configuration not stated)	inactive	inactive	inactive	inactive	–	inactive	inactive	–	–	–
CN1C(=O)CN=C(c2ccccc2)c2cc([N+](=O)[O-])ccc21	inactive	inactive	inactive	–	inactive	inactive	–	inactive	1.88 µM (active)	–
CN[C@@H](C)[C@H](O)c1ccccc1	inactive	inactive	–	inactive	inactive	–	inactive	–	–	–
OCCSSCCO	inactive	inactive	inactive	inactive	–	–	inactive	–	–	–
O=C(CCl)CCl	inactive	0.864 µM (active)	0.273 µM (active)	inactive and 686 nM (active)	inactive	–	25.2 µM (active) and 15.4 µM (active)	–	–	–
CCCC1CCCCN1 (configuration not stated)	inactive	inactive	inactive	inactive	–	–	inactive	–	–	–
CCOP(=S)(OCC)SCSc1cc(Cl)ccc1Cl	inactive	inactive	inactive	inactive	inactive	–	inactive	–	–	–
CC(C)CCCCCCCOC(=O)c1ccccc1C(=O)OCCCCCCCC(C)C	inactive	inactive	–	inactive	inactive	inactive	inactive	–	–	–
CCCCC(CC)CO[N+](=O)[O-] (configuration not stated)	inactive	inactive	inactive	inactive	inactive	–	inactive	–	–	–
CNC(=O)Oc1cccc(N=CN(C)C)c1	inactive	54.5 µM (active)	54.5 µM (active)	–	inactive	–	inactive	–	–	–
COC1CC(=C(c2cccs2)c2cccs2)C[N+](C)(C)C1 (configuration not stated)	inactive	23.7 µM (active)	–	29.8 µM (active)	inactive	inactive	inactive	–	–	–
CCCN(CCOc1c(Cl)cc(Cl)cc1Cl)C(=O)n1ccnc1	inactive	27.3 µM (active)	31.3 µM (active) and 30.6 µM (active)	49.6 µM (active) and 27.3 µM (active)	25.1 µM (active)	–	62.4 µM (active)	–	–	–
CC(C)(C)NCC(O)c1cc(Cl)c(N)c(C(F)(F)F)c1 (configuration not stated)	inactive	inactive	–	inactive	inactive	inactive	–	inactive	inactive	inactive
CCC(C)(C)c1ccc(O)c(C(C)(C)CC)c1	19.3 µM (active) and 19.5 µM (active)	24.3 µM (active)	27.3 µM (active)	53.9 µM (active) and 24.3 µM (active)	54.4 µM (active)	–	12.1 µM (active) and 13.7 µM (active)	–	–	–
SCc1ccccc1	inactive	inactive	inactive	inactive	inactive	–	inactive	–	–	–
CCOC(=O)c1cn2nc(OP(=S)(OCC)OCC)cc2nc1C	inactive	27.3 µM (active)	48.6 µM (active)	38.6 µM (active)	–	–	inactive	–	–	–
C=C(C)C(=O)OCCCCOC(=O)C(=C)C	inactive	inactive	inactive	–	inactive	–	inactive	–	–	–
O=C=NC1CCCCC1	inactive	inactive	inactive	inactive	inactive	–	inactive	–	–	–
COP(=O)(OC)OC(Br)C(Cl)(Cl)Br (configuration not stated)	inactive	30.7 µM (active) and 13.7 µM (active)	13.7 µM (active)	38.6 µM (active) and 21.7 µM (active)	–	inactive	54.5 µM (active) and 61.1 µM (active)	–	inactive	–
Cc1nc2ccccc2c(=O)n1-c1ccccc1Cl	inactive	42.4 µM (active)	59.8 µM (active)	–	inactive	inactive	30 µM (active)	–	–	–
Nc1ccccc1C(=O)OCCc1ccccc1	inactive	inactive	inactive	inactive	–	inactive	inactive	–	–	–

Reference: PubChem BioAssay (Tox21)
